In PubChem BioAssay (NCI) one finds growth inhibition data, which are given here for nine molecules.

Test [1] can be described thus: NCI Yeast Anticancer Drug Screen. Data for the rad50 strain (AID 155).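 Further: 0% = growth of vehicle-only cultures of the same strain.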 To be noted: S. cerevisiae rad50 strain growth inhibition, hits give high values. The method, boiled down: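 Growth of the mutant yeast was measured after compound exposure and referenced to vehicle-treated cultures.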
Test [2] is described as follows: NCI Yeast Anticancer Drug Screen. Data for the mec2-1 strain (AID 157). To be noted: S. cerevisiae mec2-1 strain, hits give high values. The method, boiled down: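 Using mec2-1 yeast: add compound, measure growth, express inhibition versus vehicle-treated cultures.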
The nature of test [3]: NCI Yeast Anticancer Drug Screen. Data for the sgs1 mgt1 strain (AID 161).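 Further: 0% = growth of cultures given vehicle only.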 The settings on record: S. cerevisiae sgs1 mgt1 strain, hits give high values. The method, boiled down: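 This yeast growth screen uses a strain with defined DNA-repair lesions; compound-treated growth is compared with vehicle-treated growth.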
Test [4] in a line: NCI Yeast Anticancer Drug Screen. Data for the cln2 rad14 strain (AID 165).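 Further: 0% = growth equal to vehicle treated cultures.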 The settings on record: S. cerevisiae cln2 rad14 strain, hits give high values. A digest of the protocol: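 Yeast strain cln2 rad14, bearing defects in cell cycle control and DNA repair, serves as the test system; values reflect growth inhibition compared with vehicle.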
A short description of test [5]: NCI Yeast Anticancer Drug Screen. Data for the bub3 strain (AID 167). To be noted: S. cerevisiae bub3 mutant strain, hits give high values. A digest of the protocol:
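Whole-cell yeast assay. The mutant strain was incubated with compounds, and growth inhibition was determined by comparison with vehicle-treated cells.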

Test [6] can be described thus: NCI Yeast Anticancer Drug Screen. Data for the mlh1 rad18 strain (AID 175). The settings on record: S. cerevisiae mlh1 rad18 strain growth inhibition, hits give high values. The method, boiled down: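 Steps: expose repair-defective yeast to compound; measure growth; express inhibition against vehicle-treated controls.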
Setting [7] is: at 5.0 µM (retest, dose inferred, filed as 0.5).
Setting [8] is: at 50.0 µM (retest, dose inferred, filed as 5.0).

SMILES strings stand for the structures. This is part of a sample that, as a whole, favours compounds with a hit. Of some 79,000 tested, about 15% had one in any assay. Values without a mark were called inactive. Active and inactive are the calls of the source. No stated cut-off is given here; in the data, active means growth inhibition above about 70%; inactive means the rest.

As to `CC(=O)SC(SC(C)=O)SC(C)=O`, the growth inhibition in test [1] (setting [7]) was 11%; in test [1] (setting [8]) it was 93% (active); in test [1] (at 50.0 µM), 93.9% (active); in test [2] (setting [7]), 0%; in test [2] (setting [8]) it was 98% (active); in test [2] (at 50.0 µM), 93.1% (active). Moreover, the growth inhibition in test [3] (setting [7]) was 15%; in test [3] (setting [8]), 94% (active); in test [3] (at 50.0 µM) it was 93.1% (active); in test [4] (setting [7]) it was 20%; in test [4] (setting [8]) it was 97% (active); in test [4] (at 50.0 µM), 89.6% (active). Moreover, the growth inhibition was 29% in test [5] (setting [7]); 99% (active) in test [5] (setting [8]); 92% (active) in test [5] (at 50.0 µM); 16% in test [6] (setting [7]); 99% (active) in test [6] (setting [8]); 90.5% (active) in test [6] (at 50.0 µM).

With `CN(C)/N=C1\CC(c2ccccc2)C(C#N)(C#N)C1(C#N)C#N` (configuration not stated), the growth inhibition in test [1] (setting [7]) is 41%; in test [1] (setting [8]) it was 99% (active); in test [1] (at 50.0 µM), 89.3% (active); in test [2] (setting [7]), 51%; in test [2] (setting [8]) it was 100% (active); in test [2] (at 50.0 µM), 89% (active). The growth inhibition in test [3] (setting [7]) was 42%; in test [3] (setting [8]) it was 100% (active); in test [3] (at 50.0 µM), 88.5% (active); in test [4] (setting [7]), 39%; in test [4] (setting [8]), 99% (active); in test [4] (at 50.0 µM) it was 88.5% (active). Also, the growth inhibition in test [5] (setting [7]) was 56%; in test [5] (setting [8]), 100% (active); in test [5] (at 50.0 µM), 89.6% (active); in test [6] (setting [7]), 51%; in test [6] (setting [8]) it was 99% (active); in test [6] (at 50.0 µM), 91.5% (active).

For the molecule `COC(=O)Cc1nc2ccccc2s1`, the growth inhibition in test [1] (setting [7]) was 1%; in test [1] (setting [8]) it was 99% (active); in test [1] (at 50.0 µM), 99.2% (active); in test [2] (setting [7]) it was -9%; in test [2] (setting [8]), 100% (active); in test [2] (at 50.0 µM) it was 99.5% (active). The growth inhibition in test [3] (setting [7]) is 11%; in test [3] (setting [8]), 92% (active); in test [3] (at 50.0 µM), 99.3% (active); in test [4] (setting [7]), 13%; in test [4] (setting [8]) it was 96% (active); in test [4] (at 50.0 µM), 97.3% (active). Further, the growth inhibition is -10% in test [5] (setting [7]); 100% (active) in test [5] (setting [8]); 98.5% (active) in test [5] (at 50.0 µM); -2% in test [6] (setting [7]); 76% (active) in test [6] (setting [8]); 99% (active) in test [6] (at 50.0 µM).

For the molecule `COc1ccc(CCNC(=S)/N=C\C(C(=O)c2ccccc2)=C(\O)c2ccccc2)cc1OC`, the growth inhibition in test [1] (setting [7]) is 1%; in test [1] (setting [8]) it was 95% (active); in test [1] (at 50.0 µM) it was 99% (active); in test [2] (setting [7]) it was 0%; in test [2] (setting [8]) it was 93% (active); in test [2] (at 50.0 µM), 98.8% (active). Further, the growth inhibition was -2% in test [3] (setting [7]); 75% (active) in test [3] (setting [8]); 99% (active) in test [3] (at 50.0 µM); -25% in test [4] (setting [7]); 98% (active) in test [4] (setting [8]); 97.8% (active) in test [4] (at 50.0 µM). Besides, the growth inhibition in test [5] (setting [7]) was 0%; in test [5] (setting [8]), 99% (active); in test [5] (at 50.0 µM), 98.8% (active); in test [6] (setting [7]), 3%; in test [6] (setting [8]), 97% (active); in test [6] (at 50.0 µM), 98.6% (active).

As to `CCSC(=O)/C=C1\CN(C(=O)OC(C)(C)C)C1C(=O)OC(C)(C)C` (configuration not stated), the growth inhibition in test [1] (setting [7]) is -23%; in test [1] (setting [8]), -7%; in test [1] (at 50.0 µM) it was 30.1%; in test [2] (setting [7]), -40%; in test [2] (setting [8]) it was -9%; in test [2] (at 50.0 µM) it was 26.9%. The growth inhibition in test [3] (setting [7]) was -44%; in test [3] (setting [8]) it was -2%; in test [3] (at 50.0 µM), 56%; in test [4] (setting [7]), -35%; in test [4] (setting [8]), 14%; in test [4] (at 50.0 µM), 72.9% (active). Also, the growth inhibition in test [5] (setting [7]) is -57%; in test [5] (setting [8]) it was 10%; in test [5] (at 50.0 µM), 58.5%; in test [6] (setting [7]), -15%; in test [6] (setting [8]), 12%; in test [6] (at 50.0 µM) it was 70% (active).

For the molecule `CCCSc1n[nH]c(=S)s1`, the growth inhibition in test [1] (setting [7]) is -3%; in test [1] (setting [8]), 5%; in test [1] (at 50.0 µM), 27%; in test [2] (setting [7]), 2%; in test [2] (setting [8]), 30%; in test [2] (at 50.0 µM) it was 53%. Also, the growth inhibition in test [3] (setting [7]) was -1%; in test [3] (setting [8]), 46%; in test [3] (at 50.0 µM) it was 73.1% (active); in test [4] (setting [7]), -10%; in test [4] (setting [8]) it was 29%; in test [4] (at 50.0 µM), 32.6%. Moreover, the growth inhibition is -6% in test [5] (setting [7]); 13% in test [5] (setting [8]); 52% in test [5] (at 50.0 µM); -1% in test [6] (setting [7]); 15% in test [6] (setting [8]); 41.7% in test [6] (at 50.0 µM).

As for `C=CCCCCCCCCC(=O)CCCCCCCCC=C`, the growth inhibition in test [1] (setting [7]) is 0%; in test [1] (setting [8]), 2%; in test [1] (at 50.0 µM) it was 7.6%; in test [2] (setting [7]) it was -2%; in test [2] (setting [8]), 3%; in test [2] (at 50.0 µM) it was 9.2%. Moreover, the growth inhibition in test [3] (setting [7]) is -2%; in test [3] (setting [8]), 0%; in test [3] (at 50.0 µM) it was -3.35%; in test [4] (setting [7]) it was 6%; in test [4] (setting [8]), 3%; in test [4] (at 50.0 µM), 58.8%. The growth inhibition in test [5] (setting [7]) was -1%; in test [5] (setting [8]) it was 4%; in test [5] (at 50.0 µM) it was 14%; in test [6] (setting [7]), -4%; in test [6] (setting [8]), 1%; in test [6] (at 50.0 µM), 5.75%.

As to `CCCC(=O)c1cc(O)c(O)c(CN(C)Cc2cc(Cl)cc(C)c2O)c1O`, the growth inhibition in test [1] (setting [7]) is -8%; in test [1] (setting [8]), 91% (active); in test [1] (at 50.0 µM) it was 55%; in test [2] (setting [7]), 3%; in test [2] (setting [8]), 97% (active); in test [2] (at 50.0 µM), 52.5%. The growth inhibition in test [3] (setting [7]) was -11%; in test [3] (setting [8]), 94% (active); in test [3] (at 50.0 µM), 50.5%; in test [4] (setting [7]), -16%; in test [4] (setting [8]), 90% (active); in test [4] (at 50.0 µM), 60.6%. Also, the growth inhibition in test [5] (setting [7]) was -7%; in test [5] (setting [8]), 97% (active); in test [5] (at 50.0 µM), 49%; in test [6] (setting [7]) it was 19%; in test [6] (setting [8]), 96% (active); in test [6] (at 50.0 µM) it was 54.5%.

`Clc1nc(Cl)nc(N2CCCc3ccccc32)n1`: the growth inhibition is -24% in test [1] (setting [7]); 78% (active) in test [1] (setting [8]); 69.1% in test [1] (at 50.0 µM); -10% in test [2] (setting [7]); 78% (active) in test [2] (setting [8]); 70.9% (active) in test [2] (at 50.0 µM). For the same molecule, the growth inhibition in test [3] (setting [7]) is -19%; in test [3] (setting [8]), 67%; in test [3] (at 50.0 µM), 85.9% (active); in test [4] (setting [7]), 22%; in test [4] (setting [8]), 56%; in test [4] (at 50.0 µM), 74.7% (active). In addition, the growth inhibition was -10% in test [5] (setting [7]); 91% (active) in test [5] (setting [8]); 79% (active) in test [5] (at 50.0 µM); 2% in test [6] (setting [7]); 82% (active) in test [6] (setting [8]); 74.3% (active) in test [6] (at 50.0 µM).
